HEK cytotox = cytotoxic compounds in HEK 293 cells; Potency, µM (top dose mostly 115 µM), usual class: inhibitors; AID 1345083; HEK 293 viability, ATP luminescence (CellTiter-Glo), 48-72 h; 94,000 compounds, 6.6% hits; further: nearly all actives have a fitted effect of over 60% in size
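Viability of HEK 293 cells, plated at 250 cells/well, was judged by cellular ATP after compound treatment for 48 or 72 hr. Luminescence was imaged 10 min after CellTiter-Glo addition at room temperature.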
hNpr1 antagonist = blocks ANP-stimulated signaling of human Npr1 receptor; P16066; Potency, µM (doses to about 46.3 µM), actives largely listed as inhibitors; 76,000 compounds, 1.6% hits; HEK293 hNpr1 GloSensor cGMP, ANP-stimulated luminescence; calls by dose curve; further: nearly all actives have a fitted effect of over 60% in size
Target sequence (P16066 whole entry, looked up): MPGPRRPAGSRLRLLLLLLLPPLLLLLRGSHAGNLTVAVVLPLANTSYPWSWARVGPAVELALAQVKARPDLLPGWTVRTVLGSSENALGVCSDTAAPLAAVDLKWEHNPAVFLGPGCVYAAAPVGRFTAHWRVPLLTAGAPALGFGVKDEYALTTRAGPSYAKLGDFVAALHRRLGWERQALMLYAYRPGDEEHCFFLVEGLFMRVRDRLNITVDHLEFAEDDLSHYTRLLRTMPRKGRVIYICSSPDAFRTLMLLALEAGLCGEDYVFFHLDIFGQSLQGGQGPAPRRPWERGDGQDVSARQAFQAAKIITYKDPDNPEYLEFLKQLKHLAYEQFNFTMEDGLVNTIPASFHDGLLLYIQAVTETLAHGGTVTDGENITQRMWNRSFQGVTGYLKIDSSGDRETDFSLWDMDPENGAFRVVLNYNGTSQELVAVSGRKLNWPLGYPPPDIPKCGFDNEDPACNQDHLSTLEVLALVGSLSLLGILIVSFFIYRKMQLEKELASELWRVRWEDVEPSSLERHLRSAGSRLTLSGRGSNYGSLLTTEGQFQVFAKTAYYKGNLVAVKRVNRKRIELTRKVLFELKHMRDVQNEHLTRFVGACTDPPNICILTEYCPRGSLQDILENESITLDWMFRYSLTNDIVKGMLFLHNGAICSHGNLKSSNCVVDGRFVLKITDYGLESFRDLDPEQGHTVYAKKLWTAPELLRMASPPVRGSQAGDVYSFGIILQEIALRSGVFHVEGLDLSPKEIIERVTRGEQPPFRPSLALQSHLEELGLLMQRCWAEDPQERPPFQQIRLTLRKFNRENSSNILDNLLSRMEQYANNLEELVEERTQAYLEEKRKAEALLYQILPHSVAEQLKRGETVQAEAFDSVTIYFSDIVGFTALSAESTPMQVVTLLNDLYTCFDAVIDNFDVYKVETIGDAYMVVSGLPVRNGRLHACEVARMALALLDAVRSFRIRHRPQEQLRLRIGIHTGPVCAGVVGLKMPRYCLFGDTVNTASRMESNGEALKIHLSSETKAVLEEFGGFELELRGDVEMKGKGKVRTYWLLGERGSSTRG
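HEK293 cells stably expressing human Npr1 and cGMP GloSensor pGS-40F, loaded 2 h with 2% GloSensor reagent, given compound 30 min at room temperature. Luminescence read before and 20 min after 0.1 nM hNppA.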
3T3 cytotox = cytotoxic compounds in NIH 3T3 cells | NIH 3T3 viability, CellTiter-Glo ATP luminescence, 48-72 h | Potency, µM (highest dose often 96.7 µM), hits mostly inhibitors | 94,000 compounds, 4.3% hits; further: nearly all actives have a fitted effect of over 55% in size
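ATP-dependent luminescence (CellTiter-Glo) served as the viability signal for NIH 3T3 cells treated with compound for 48 or 72 hr at 37 °C.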
FLuc inh = inhibitors of firefly (Photinus pyralis) luciferase | 76,000 compounds, 2.5% hits | Potency, µM (titrated, usually from 115 µM), most hits filed as inhibitors | AID 1347043 | P08659 | purified P. pyralis luciferase, luminescence, biochemical; further: nearly all actives have a fitted effect of over 65% in size
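Luminescence read by CCD imaging after purified firefly luciferase (10nM final) was added to substrate buffer holding 10uM D-luciferin and 10uM ATP, pH 7.5, pre-dosed with compound.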
GPT2 inh = GPT2 alanine aminotransferase inhibition. Q8TD30. Recombinant GPT2, coupled pyruvate oxidase/HRP Amplex Red fluorescence. Potency, µM (titrated, usually from 57.7 µM), hits mostly inhibitors. 100,000 compounds, 0.25% hits. AID 1671188; further: nearly all actives have a fitted effect of over 60% in size
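Inhibition is scored from Amplex Red fluorescence generated when pyruvate oxidase and HRP act on pyruvate released by GPT2. Reactions contain 10ng/uL enzyme, 250uM a-KG and 2mM L-alanine and run 30 min at room temperature.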
Hits are given with their value; - = inactive; ? = inconclusive; . = no result given; [ ] = remark or other dose. Most compounds without a hit are left out; they make up all but 10% or so of the library. Unless noted, the call rests on the fitted dose curve; in most records, active means well fitted curve in the direction sought with a large enough effect; inconclusive means small, poorly fitted or top-dose-only effect, or another doubt; inactive means no such curve, though single readings can be large; an effect the other way counts as inactive or inconclusive.

SMILES	HEK cytotox	hNpr1 antagonist	3T3 cytotox	FLuc inh	GPT2 inh
Cc1ccccc1-c1cc2c(nc1-c1ccccc1)nc(C(=O)NCCN(C)C)n2C	35µM	?	25µM	-	-
CC(C)C(=O)N1CCc2ccc(OCc3nc(C(=O)N4CCCC4)co3)cc2C1c1cccc(F)c1 (stereo unspecified)	?	-	?	-	-
COC(=O)[C@@H]1Cc2ncn(Cc3ccc(OC)cc3)c2CN1CCCc1ccccc1	?	-	?	-	-
COc1cccc(C(=O)NC2CCN(c3ccnc4ccnn34)CC2)c1	35.5µM	.	?	.	-
CCc1nc2c(c(-c3ccc(O)cc3)n1)CCN(Cc1ccc(OC(F)(F)F)cc1)CC2	?	-	?	-	-
COC(=O)c1c(S(=O)(=O)N2CCCCCCC2)sc2c1CCN(C(=O)C1CC=CCC1)C2 (stereo unspecified)	45µM	-	?	-	-
COc1ccccc1-c1cccc(C(=O)N2CCN(C(=O)Cc3cccc(Cl)c3)CC2)c1	?	.	?	.	-
CC(C)NC(=O)c1ccc(-c2nnc3ccc(NC(=O)C4CCC4)cn23)cc1	?	-	-	-	-
COCc1cccc(-c2n[nH]c3c2CC(=O)N(CCOc2ccccc2)C3)c1	?	-	?	-	-
CC(C)C(=O)N1CCc2[nH]nc(C(=O)NCCCc3ccccc3)c2C1	?	-	?	-	-
Cc1nn(-c2ccc(C(C)(C)C)cc2)c(C)c1[C@@H]1C=C[C@@H](NC(=O)c2ccc(N(C)C)cc2)C1	?	-	?	-	-
CNC(=O)CCn1ncc2cc(OCc3ccccc3-c3ccc(F)cc3)ccc21	71µM	-	?	?	-
COc1ccc(C2(C(=O)N(C)Cc3ccc(OC(F)(F)F)cc3)CCOCC2)cc1	50.1µM	.	?	.	-
CC(=O)N1CCN(C(=O)c2nc3sccn3c2-c2cccc(C#N)c2)CC1	-	.	-	.	-
CC1=C[C@@H](CNC(=O)COc2ccccc2)[C@H](C(C)C)C[C@H]1Cc1nnc(-c2cncn2C)o1	50.1µM	-	?	-	-
COc1ccc(-c2cc(-c3c(C)noc3C)c3cncn3c2)cn1	?	-	50µM	-	-
COC(=O)CC(NC(=O)N1CCc2nc(-c3ccccc3)[nH]c2C1)c1ccccc1 (stereo unspecified)	-	.	-	.	-
CC(=O)Nc1ccc(CN2CCC3(CC2)CC(=O)c2ccc(Cl)cc2O3)cc1	50µM	-	?	-	-
COCCNC(=O)c1cc(-c2cccc(C(F)(F)F)c2)c2cccn2n1	32µM	.	?	.	-
CC(C)=CCn1c(-c2ccccc2Cl)cn2cc(C(=O)NCCCO)nc2c1=O	?	-	-	-	-
COc1cccc(CN2C(=O)OC3(CCN(C(=O)Cc4ccccn4)CC3)C2(C)c2cccnc2)c1 (stereo unspecified)	-	-	35.5µM	-	-
Cc1ccc(NC(=O)c2cn3cc(-c4ccc(F)cc4)sc3n2)cc1	-	.	-	.	-
Cc1cc(-c2cc3c(cn2)CN(Cc2ccc(F)c(F)c2)CCN3)ccn1	71µM	-	?	40µM	-
C[C@H](O)c1c(-c2ccc(Cl)cc2)noc1C(=O)NC1CC1	112µM	-	?	-	?
O=C(NCCc1ccccc1)C1CCCN(Cc2cccc(-c3ccc(F)cc3F)c2)C1 (stereo unspecified)	39.8µM	.	?	.	-
SMILES	HEK cytotox	hNpr1 antagonist	3T3 cytotox	FLuc inh	GPT2 inh
COc1ccc2c(c1)OC[C@@H]1CN(C)C(=O)CCN(C(=O)Cc3cccs3)[C@H]21	-	.	?	.	.
Cc1ccc(C2Cn3nnc(C(=O)N4CCC(C(=O)NCc5ccc(F)cc5F)CC4)c3CO2)cc1 (stereo unspecified)	-	-	-	?	-
CNC(=O)c1cc2cc(-c3c(C)noc3C)nc(-c3cccnc3)c2o1	?	-	?	-	-
Cn1ccc(Nc2nccc3c(=O)cc(-c4cccnc4)oc23)n1	-	-	40µM	-	-
Cc1cc(CNC(=O)c2ccncc2)c2[nH]c(-c3ccccc3)c(C)c2c1	14µM	11µM	32µM	?	-[11.5 µM]
CCOCCNC(=O)c1cc(-c2cccc(C(F)(F)F)c2)c2cccn2n1	?	.	?	.	-
CSc1cccc(NC(=O)N[C@H]2CCN(C(=O)c3cccn3C)[C@@H]2C(=O)N[C@H]2CCCNC2=O)c1	-	-	-	-	-
O=C(NCC(=O)N1CCC(c2ccccc2)CC1)c1cccc(-c2ccc(C(F)(F)F)cc2)c1	10µM	.	?	.	-
CN1C[C@H]2CN(Cc3c[nH]c4ccccc34)CCN2C1=O	-	-	?	?	-
COC(=O)[C@]1(C)CCC[C@@]2(C)[C@@H]3CC[C@@H]4C[C@@]3(CC[C@@H]21)C[C@H]4C(=O)O	.	.	.	.	-
Cc1ccc(C)c([S+](=O)([O-])c2nnn3c2nc(NC2CCCC2)c2ccccc23)c1	?	.	?	.	-
O=C(Nc1cccc(F)c1)C1CN(C2CCCC2)C(=O)N1 (stereo unspecified)	-	.	-	.	-
COc1cccc(-c2ccc(CN3CCCC(NC(=O)Nc4ccc(Cl)cc4)C3)cc2)c1 (stereo unspecified)	?	.	?	.	-
Cc1ccc(C2Cn3nnc(C(=O)N4CCC(C(=O)NCc5cccc(Cl)c5)CC4)c3CO2)cc1 (stereo unspecified)	-	-	-	22µM	-
O=C(CCc1ccccc1)Nc1cnc(-c2cccnc2)nc1	?	-	-	-	-
CCn1nc(-c2cccc(-c3ccnn3C)c2)nc1N(C)C	79µM	-	-	-	-
CCc1ccc(NC(=O)c2cc(-c3ccc[nH]3)n[nH]2)cc1	?	-	-	3.16µM	-
N#Cc1cccc(CN2CC[C@@H]3OCC(=O)N(Cc4ccccc4)[C@H]3CC2)c1	100µM	-	?	-	-
CNC(=O)[C@@H]1[C@@H](OC(N)=O)C(=O)N(C)C12CCN(C(=O)c1ccccc1OC(F)(F)F)CC2	-	.	?	.	.
Cc1nnc2ccc(N3CCN(C(=O)c4cccnc4)CC3)nn12	-	.	-	.	.
O=C(NCc1cccs1)c1ccc2nccn2c1	-	-	-	39.8µM	-
COC(=O)NC1CCN(c2nccc(Nc3ccccc3OC)n2)CC1	50µM	.	?	.	-
Nc1cccc(-c2ccc(N3CCOCC3)nn2)c1	?	?	?	3.2µM	-
O=C(c1ccccc1)N1CCC(c2nn(-c3ccccn3)c(=O)[nH]2)CC1	-	.	-	.	-
O=c1[nH]c(C2CCCN(Cc3cccs3)C2)nc2ccc(F)cc12 (stereo unspecified)	?	-	?	-	-

High-throughput results from PubChem.
